Results published in PubChem BioAssay AID743126 (The Scripps Research Institute Molecular Screening Center, 2013).
In all, about 370,000 compounds went through this assay and about 2,100 (0.57%) were called active. Many of the other results were omitted from the sample, so actives are more common in it than they were. Values without a mark were called inactive.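 How the source made its calls: active means inhibition above mean plus 3 SD of compounds lying within the high and low control bounds (cut at about 19% in these data); inactive means the rest.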

Target: Group 3 secretory phospholipase A2 (Homo sapiens) (UniProt Q9NZ20)
Experiment: human group III sPLA2 inhibitors, primary screen, biochemical, QFRET, BODIPY PC-A2 liposome substrate (AID 743126);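 further: 0% = median of test compound wells and 100% = no enzyme DMSO wells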
Conditions: QFRET BODIPY PC-A2 liposome hydrolysis, fluorescence; at 12.2 µM; active compounds read high

Chain of Group 3 secretory phospholipase A2 (Homo sapiens) (Q9NZ20 whole entry, looked up): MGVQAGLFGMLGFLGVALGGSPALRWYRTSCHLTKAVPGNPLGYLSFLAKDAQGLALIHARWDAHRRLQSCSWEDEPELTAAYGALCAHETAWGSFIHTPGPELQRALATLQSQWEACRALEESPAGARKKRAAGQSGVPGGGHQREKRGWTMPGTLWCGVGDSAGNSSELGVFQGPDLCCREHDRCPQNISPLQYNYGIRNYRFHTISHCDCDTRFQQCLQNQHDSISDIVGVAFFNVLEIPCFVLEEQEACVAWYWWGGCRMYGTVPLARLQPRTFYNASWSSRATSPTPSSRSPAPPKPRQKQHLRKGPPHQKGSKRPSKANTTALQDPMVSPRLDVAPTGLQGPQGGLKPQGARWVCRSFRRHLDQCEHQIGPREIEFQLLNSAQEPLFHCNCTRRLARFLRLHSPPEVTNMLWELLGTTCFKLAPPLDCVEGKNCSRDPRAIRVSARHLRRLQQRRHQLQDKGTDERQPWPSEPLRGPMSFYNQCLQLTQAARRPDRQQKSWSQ

Compound	inhibition
COc1ccc(C(=O)C2CN(C)CC2C(=O)c2ccc(OC)cc2)cc1 (stereo not given)	-10.5%
CN1CCN(C(=S)SCC(=O)Nc2ccc(Cl)cc2C(=O)c2ccccc2)CC1	-21.3%
O=C(COC(=O)c1ccccc1)Nc1ccc(Cl)cc1C(=O)c1ccccc1	21.3% (active)
CC1=CC(=Cc2sc3ccccc3[n+]2C)C=C(C)O1	5.85%
CNC(=O)O/N=C(\N)Cc1csc2ccc(Cl)cc12	-5.86%
C[C@]12CC[C@H](O)CC1=C([N+](=O)[O-])CC1C2CC[C@@]2(C)C1CC[C@@H]2O (stereo not given in full)	-3.04%
C[C@]12CCC3C(CC[C@H]4[C@H](O)[C@H](O)CC[C@]34C)C1CC[C@@H]2O (stereo not given in full)	11.6%
C[C@@]1([C@@H](NP(=O)(c2ccccc2)c2ccccc2)c2ccccc2)C[C@H]1CCO	-0.39%
C[C@]12CCC3C(CC[C@H]4C[C@@H](O)CC[C@]34C)C1CC[C@@H]2O (stereo not given in full)	21.1% (active)
O=C(CCNS(=O)(=O)c1ccccc1)Nc1ccc(Cl)cc1C(=O)c1ccccc1	-26.4%
